# Results published in PubChem BioAssay (NCATS).
# Where “and” joins values, the source holds several entries; their conditions need not be identical. Equal values may be shown once. Results filed as inconclusive are left out. Entries that show only a call come without a potency. Some structures have more than one record in an assay (separate samples or runs), and their calls can disagree. For some assays here: Potency and affinity values are given separately. Calls of active or inactive are those of the source.
# Assays:
# [1] = Ebola virus entry assay, blue channel fluorescence
# [2] = Ebola virus entry assay, ratio channel readout
# [3] = qHTS Assay for Identifying Gametocytocidal Compounds (AID 743244; active means well fitted curve in the direction sought with a large enough effect; an effect the other way counts as inactive or inconclusive; further: potency means the concentration at half of the fitted maximal effect;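 on max response: actives lower the fluorescent signal which means gametocytes are killed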); settings: P. falciparum 3D7 stage III-V gametocytes, alamarBlue, 72 h; max response: stronger effect = lower value
# Outline: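 Stage III-V P. falciparum 3D7 gametocytes, 20,000 per well, were exposed to compounds for 72 h at 37C, 5% CO2. AlamarBlue was then added for 24 h and viability was read as fluorescence at Ex 525/Em 598 nm.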
# [4] = Ebola virus entry assay, green fluorescence channel
# [5] = Ebola virus entry assay, blue channel fluorescence; remark: listed apart in the source
# [6] = Ebola virus entry assay, ratio channel
# [7] = qHTS for Activators of Parkin Expression: LOPAC Validation Assay (FLuc Reporter) (AID 720573; active means well fitted curve in the direction sought with a large enough effect; an effect the other way counts as inactive or inconclusive); settings: Cell line, PRKN promoter firefly luciferase reporter, vehicle wells = 0, positive control = 100%; series mostly up to 46.1 µM
# Outline: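 Neuronal cell line stably carrying FLuc/NLuc coincidence reporter under Parkin promoter; cells plated 24 h, then compounds added in 7-point dose response for 24 h at 37 C. FLuc luminescence read; normalized to DMSO and positive control (100%).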
# [8] = qHTS assay for small molecule agonists of the antioxidant response element (ARE) signaling pathway measured by Nrf2-dependant transcriptional activity (AID 720636; active means well fitted curve in the direction sought with a large enough effect in the repeat runs; an effect the other way counts as inactive or inconclusive;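 further: HepG2 cells with an ARE-driven luciferase reporter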); settings: ARE-luc HepG2, Nrf2 luciferase reporter, 16 h; series mostly up to 92.4 µM
# Outline: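 HepG2 ARE-luc reporter line, 1% dialyzed FBS; 6 hr attachment at 37 C, compound pinned in, 16 hr at 37 C/5% CO2; ONE-Glo, 30 min RT, luminescence read.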
# [9] = qHTS assay for small molecule antagonists of the retinoid-related orphan receptor gamma (ROR-gamma) signaling pathway - cell viability counter screen (AID 720652; active means well fitted curve in the direction sought with a large enough effect in the repeat runs; an effect the other way counts as inactive or inconclusive;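 further: CHO reporter cells with doxycycline-induced ROR-gamma expression; compound exposure lasted 16 hr before ATP read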); settings: RORgamma reporter cell line viability counter screen; series mostly up to 92.2 µM
# Outline: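 CHO cells carrying TET-inducible ROR and RORE-luciferase reporter, plated 5 hr, then dosed with compound plus doxycycline. After 16 hr at 37 C, viability read as intracellular ATP by CellTiter-Glo luminescence.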
# [10] = qHTS assay for small molecule agonists of the antioxidant response element (ARE) signaling pathway measured by Nrf2-dependant transcriptional activity - cell viability counter screen (AID 720653; active means well fitted curve in the direction sought with a large enough effect in the repeat runs; an effect the other way counts as inactive or inconclusive); settings: ARE-bla HepG2 viability, CellTiter-Glo ATP luminescence, 16 h; stronger effect = lower value
# Outline: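 ARE-bla HepG2 cells treated with compounds for 16 h at 37C; this counter screen measures viability as intracellular ATP by CellTiter-Glo luminescence after 30 min at room temperature.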
# [11] = target: T1, Hexokinase-4 (Homo sapiens) + Glucokinase regulatory protein (Homo sapiens) (UniProt P35557+Q14397); assay: qHTS assay for inhibitors of recombinant human GCK-GKRP interaction: Diaphorase-coupled assay (AID 743205; active means well fitted curve in the direction sought with a large enough effect; an effect the other way counts as inactive or inconclusive); settings: G6PDH/diaphorase resorufin fluorescence; series mostly up to 57.5 µM
# Outline: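 GST-GCK (10 nM) with FLAG-GKRP (10 nM), 5 mM glucose and 0.4 mM ATP in pH 7.6 Hepes; compounds preincubated 20 min with substrate. G6PDH/diaphorase coupling converts resazurin to resorufin, read kinetically (ex 525/em 590 nm) for 30 min.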
# [12] = target: T1, Hexokinase-4 (Homo sapiens) + Glucokinase regulatory protein (Homo sapiens); assay: qHTS assay for inhibitors of recombinant human GCK-GKRP interaction: ADP-Glo assay (AID 743206; active means well fitted curve in the direction sought with a large enough effect; an effect the other way counts as inactive or inconclusive); settings: ADP-Glo luminescence, 60 min, 0% = vehicle-only wells with enzyme present; series mostly up to 76.9 µM
# Outline: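 GST-GCK and FLAG-GKRP (15 nM each in the dispensed mix, with 2 uM S6P) react with 0.4 mM ATP and 5 mM glucose (final) in Hepes pH 7.6 for 60 min at room temperature. ADP is measured by ADP-Glo luminescence.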
# [13] = qHTS assay for cell viability of HEK293 cells (AID 743288; active means well fitted curve in the direction sought with a large enough effect; an effect the other way counts as inactive or inconclusive; further: nearly all actives have a fitted effect of over 50% in size); settings: ATP luminescence (CellTiter-Glo), 18 h, stronger effect = lower value
# Outline: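 Parental HEK293 cells were seeded at 2,000 cells/well, rested at least 5 h at 37 C, then exposed to compounds in DMSO for 18 h at 37 C. Viability was read as ATP-dependent luciferase luminescence after 30 min at room temperature.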
# [14] = qHTS profiling for inhibitors of Plasmodium falciparum (3D7) proliferation (AID 743322; call rule not given here;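 further: infected erythrocytes exposed to compound for 72 h before lysis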); settings: P. falciparum 3D7 proliferation; at 28.7 µM (top of the series)
# Outline: (§1)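 Erythrocytes infected with P. falciparum (0.3% parasitemia, 2.5% hematocrit) incubated with compounds 72 h at 37 C, 5% CO2. Lysis with saponin/Triton buffer containing SYBR Green I, overnight at room temperature in the dark; DNA fluorescence (485/535 nm) normalised to 0.29 uM artemisinin and DMSO.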
# [15] = qHTS profiling for inhibitors of Plasmodium falciparum (DD2) proliferation (AID 743323; call rule not given here); settings: lower = more inhibition; at 28.7 µM (top of the series)
# Outline: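 Parasite proliferation measured via DNA-dye fluorescence, as uninfected erythrocytes lack DNA. Cultures at 0.3% parasitemia and 2.5% hematocrit incubated 72 h with compound; signal scaled between vehicle and 0.29 uM artemisinin wells.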
# [16] = qHTS profiling of the MIPE4 collection as inhibitors of Plasmodium falciparum (3D7) proliferation (AID 743344; call rule not given here); settings: P. falciparum 3D7 in erythrocytes, SYBR Green DNA fluorescence, 72 h; at 28.5 µM (top of the series) unless noted
# Outline: as §1
# [17] = qHTS profiling of the MIPE4 collection as inhibitors of Plasmodium falciparum (DD2) proliferation (AID 743345; call rule not given here); settings: P. falciparum Dd2 in erythrocytes, SYBR Green DNA, 72 h; at 28.5 µM (top of the series) unless noted
# Outline: as §1
# [18] = qHTS profiling of the MIPE4 collection as inhibitors of Plasmodium falciparum (DD2) proliferation (Rep 2) (AID 743346; call rule not given here); settings: P. falciparum Dd2 in erythrocytes, SYBR Green DNA, 72 h; at 28.5 µM (top of the series) unless noted
# Outline: as §1
# [19] = qHTS profiling of the MIPE4 collection as inhibitors of Plasmodium falciparum (HB3) proliferation (AID 743347; call rule not given here); settings: P. falciparum HB3 in erythrocytes, SYBR Green DNA, 72 h; at 28.5 µM (top of the series) unless noted
# Outline: as §1
# T1 sequence (P35557 whole entry, looked up): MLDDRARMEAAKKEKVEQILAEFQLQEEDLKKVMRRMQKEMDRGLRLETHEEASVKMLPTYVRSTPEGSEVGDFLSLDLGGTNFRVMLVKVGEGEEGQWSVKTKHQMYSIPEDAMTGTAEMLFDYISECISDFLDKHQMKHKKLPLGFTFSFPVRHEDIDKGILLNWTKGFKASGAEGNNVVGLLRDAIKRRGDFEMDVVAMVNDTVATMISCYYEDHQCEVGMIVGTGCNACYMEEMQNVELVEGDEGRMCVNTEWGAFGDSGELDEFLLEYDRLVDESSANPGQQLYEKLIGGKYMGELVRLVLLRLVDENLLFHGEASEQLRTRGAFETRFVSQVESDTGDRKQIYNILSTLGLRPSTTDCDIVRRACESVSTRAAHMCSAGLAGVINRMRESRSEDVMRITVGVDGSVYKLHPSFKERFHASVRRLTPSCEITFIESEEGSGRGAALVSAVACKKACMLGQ
# T1 sequence (Q14397 whole entry, looked up): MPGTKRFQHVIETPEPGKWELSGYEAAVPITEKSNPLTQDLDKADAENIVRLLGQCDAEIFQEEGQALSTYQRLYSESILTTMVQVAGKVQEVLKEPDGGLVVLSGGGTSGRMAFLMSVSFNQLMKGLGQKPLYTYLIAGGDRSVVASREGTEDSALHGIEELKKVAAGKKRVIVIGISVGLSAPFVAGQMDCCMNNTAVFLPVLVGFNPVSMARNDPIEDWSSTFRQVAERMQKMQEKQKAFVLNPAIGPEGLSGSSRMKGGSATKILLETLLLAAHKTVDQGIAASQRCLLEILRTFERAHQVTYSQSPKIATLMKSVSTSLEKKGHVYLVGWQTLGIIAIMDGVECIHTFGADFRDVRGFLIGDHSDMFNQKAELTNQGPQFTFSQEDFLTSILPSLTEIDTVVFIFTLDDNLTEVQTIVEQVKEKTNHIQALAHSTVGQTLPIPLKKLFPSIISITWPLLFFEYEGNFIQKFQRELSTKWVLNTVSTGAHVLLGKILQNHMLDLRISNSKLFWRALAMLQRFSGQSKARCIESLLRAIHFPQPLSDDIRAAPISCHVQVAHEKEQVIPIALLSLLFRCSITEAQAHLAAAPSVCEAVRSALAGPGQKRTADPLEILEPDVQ
smiles,measurement,setting,value
N[C@@H](Cc1cc(I)c(Oc2ccc(O)c(I)c2)c(I)c1)C(=O)O,outcome,[1],inactive
same,outcome,[2],inactive
Cc1nnc2n1-c1ccc(Cl)cc1C(c1ccccc1Cl)=NC2,max response,[3],-0.695% (inactive)
same,outcome,[1],inactive
same,outcome,[4],inactive
same,outcome,[2],inactive
C[C@H](CS)C(=O)N1CCC[C@H]1C(=O)O,outcome,[1],inactive
same,outcome,[2],inactive
same,outcome,[5],inactive
same,outcome,[6],inactive
COc1cccc2c1C(=O)c1c(O)c3c(c(O)c1C2=O)C[C@@](O)(C(C)=O)C[C@H]3O[C@H]1C[C@H](N)[C@H](O)[C@H](C)O1,AC50,[1],6.31 µM (active)
same,AC50,[2],5.63 µM (active)
O=c1[nH]c(=O)n([C@H]2C[C@H](O)[C@@H](CO)O2)cc1F,outcome,[4],inactive
same,outcome,[5],inactive
same,outcome,[6],inactive
CN=C1CN(O)C(c2ccccc2)=c2cc(Cl)ccc2=N1,max response,[3],7.17% (inactive)
same,outcome,[1],inactive
same,outcome,[4],inactive
same,outcome,[2],inactive
CCOC(=O)C1=C(COCCN)NC(C)=C(C(=O)OC)C1c1ccccc1Cl (configuration not stated),Potency,[3],20 µM (active)
same,max response,[3],-0.484% (inactive)
same,outcome,[1],inactive
same,outcome,[4],inactive
same,outcome,[2],inactive
NC(=O)COCCN1CCN(C(c2ccccc2)c2ccc(Cl)cc2)CC1 (configuration not stated),outcome,[1],inactive
same,outcome,[2],inactive
CC(=O)S[C@@H]1CC2=CC(=O)CC[C@]2(C)[C@H]2CC[C@@]3(C)[C@@H](CC[C@@]34CCC(=O)O4)[C@H]12,outcome,[1],inactive
same,outcome,[2],inactive
CCC1=C(C)CN(C(=O)NCCc2ccc(S(=O)(=O)NC(=O)NC3CCC(C)CC3)cc2)C1=O (configuration not stated),outcome,[4],inactive
same,outcome,[2],inactive
O=P1(N(CCCl)CCCl)NCCCO1 (configuration not stated),outcome,[7],inactive
same,outcome,[8],inactive
same,outcome,[9],inactive
same,max response,[10],1.71% (inactive) and -4.84% (inactive)
same,outcome,[11],inactive
same,outcome,[12],inactive
same,max response,[3],-0.339% (inactive) and 12.3% (inactive)
same,max response,[13],-14.2% (inactive) and 0.164% (inactive)
same,remaining parasite growth % (stronger effect = lower value),[14],108% and 105%
same,"activity, percent of control",[15],108% and 125%
same,"parasite growth, % of DMSO control",[16],42.1%
same,"parasite growth remaining, % of DMSO control (lower = more inhibition)",[17],54.1%
same,"parasite growth, % of control (lower = inhibition)",[18],39.6%
same,"growth, % of control",[19],65.9%
same,outcome,[1],inactive
same,outcome,[4],inactive
same,outcome,[5],inactive
